According to the supplement of paper PMC4166925:
± gives the standard deviation of the averaged measurements. In all, about 33,000 sequences were measured (“E-score (dimensionless, -0.5 to 0.5)”: median about -0.046, highest 2% from about 0.36 on). Only a selection was taken, and the highest values are over-represented in it overall.

system: T1, SpTbr T-box DNA-binding domain (GST fusion); experiment: PBM E-score of 8-mer (E-score (dimensionless, -0.5 to 0.5)); Tbr is Tbrain of the sea star Patiria miniata (Pm) or the sea urchin Strongylocentrotus purpuratus (Sp); higher = stronger binding preference; details: the construct has about 5 more residues each side
T1 sequence: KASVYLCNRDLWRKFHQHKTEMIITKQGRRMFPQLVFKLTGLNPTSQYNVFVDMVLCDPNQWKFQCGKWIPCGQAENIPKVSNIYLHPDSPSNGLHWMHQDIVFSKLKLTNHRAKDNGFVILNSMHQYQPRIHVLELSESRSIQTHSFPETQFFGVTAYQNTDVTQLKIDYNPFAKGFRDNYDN
Experimental: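 Universal protein-binding microarray (Agilent AMADID 016060, 60-bp probes with a 35-bp variable region) incubated with 200 nM GST-fused Strongylocentrotus purpuratus Tbr T-box DNA-binding domain (residues 362-554) in PBS pH 7.5. Scored for every ungapped 8-mer (given with its reverse complement) as E-score (range -0.5 to 0.5; >0.45 counts as bound) and Z-score of median probe intensity. Two replicate arrays (datasets 1 and 2).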
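Also: protein at 200 nM in PBS on universal double-stranded arrays.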

Sequence	PBM E-score of 8-mer
GGATACAA	0.0747 ± 0.011
CGATCAGC	0.0172 ± 0.057
GCAGCGCC	0.189 ± 0.062
ATGTGAGG	0.28 ± 0.041
ATTCGCTA	0.208 ± 0.024
AAATGTGT	0.435 ± 0.0081
CAGCAGAG	-0.0309 ± 0.05
GGGGTAAC	-0.0298 ± 0.022
AGTGTGTA	0.229 ± 0.018
AGCATAAT	-0.177 ± 0.0018
ATGCTTCG	0.0174 ± 0.071
CTTGCGAA	0.343 ± 0.019
CGTGTGGA	0.306 ± 0.0073
CTAAACCA	-0.0751 ± 0.046
CTCACGCA	0.375 ± 0.022
ACTGCGAG	0.17 ± 0.033
GGTGCCAC	0.368 ± 0.0043
ACGGTGAC	0.284 ± 0.0089
AGCGCGAA	0.405 ± 0.019
GTAGGTTA	-0.184 ± 0.0098
GGTGTTAA	0.472 ± 0.0062
GGCGCGAA	0.463 ± 0.011
AAGGTGAA	0.187 ± 0.0077
GAGCAGTA	-0.00784 ± 0.039
AAAGGTGG	0.0801 ± 0.026

Sequence	PBM E-score of 8-mer
CCGACAAC	0.159 ± 0.048
GAACACCA	0.104 ± 0.014
TGCGCGAA	0.349 ± 0.036
AAAGATCT	-0.1 ± 0.035
GAACGCCC	0.138 ± 0.0086
GGCGACAA	0.3676 ± 0.0007
GGTGTCGA	0.453 ± 0.015
TATTCGCA	0.369 ± 0.0054
GGTGACCA	0.075 ± 0.05
GGTGAGAC	0.3819 ± 0.0012
AGAGTTTC	-0.243 ± 0.052
GATATAGC	0.118 ± 0.023
ACTACTCC	-0.139 ± 0.024
GTTGTTAA	0.339 ± 0.034
ATCACCAC	0.113 ± 0.004
CATTCACA	0.427 ± 0.014
ATAGGTGC	0.412 ± 0.012
GACACCAA	0.327 ± 0.024
CACCCCCG	0.234 ± 0.018
AGTTTCAT	-0.233 ± 0.01
TATGCGAA	0.131 ± 0.068
GAACTTAC	-0.0233 ± 0.034
CGTTGACA	0.414 ± 0.0098
GAGTGCGC	-0.0493 ± 0.043
TCCTATCA	-0.0124 ± 0.0011

Sequence	PBM E-score of 8-mer
CCGCGAAC	0.338 ± 0.0083
GGCAAAAA	0.0671 ± 0.028
CTCACCAA	0.133 ± 0.059
CTTTCAAA	-0.203 ± 0.0062
CGTCTACA	0.0944 ± 0.046
GCAATCGC	0.212 ± 0.0066
AAGGCGTA	0.153 ± 0.028
CCAGTTGA	0.0132 ± 0.086
CACCTCGA	0.44517 ± 8.5e-05
CTTCTCAC	0.401 ± 0.011
ACAACACT	0.345 ± 0.0051
AAACAGAT	-0.136 ± 0.01
AGCGCGAC	0.253 ± 0.026
GTCACGCA	0.279 ± 0.017
AAAGGCTC	-0.214 ± 0.06
ACCACACG	0.26 ± 0.039
CGATGGAG	-0.131 ± 0.032
CTCTCACA	0.3477 ± 0.0025
CTTGTCAA	0.355 ± 0.0065
GCTGTTCC	-0.0355 ± 0.05
CAGGTGTC	0.4679 ± 0.0019
ACGTGTCT	0.204 ± 0.034
GCTACCTA	-0.0771 ± 0.051
CTTGCCAA	0.153 ± 0.021
CCGAAATC	-0.048 ± 0.0049

Sequence	PBM E-score of 8-mer
CAAGAACG	-0.267 ± 0.011
GGGCGCTA	0.314 ± 0.014
AGGTGGGG	0.238 ± 0.056
CTGTGACC	0.142 ± 0.026
AGAGAGCT	-0.0758 ± 0.017
CACCTTCC	0.401 ± 0.014
CGACACCC	0.416 ± 0.028
ACAGCCCT	-0.109 ± 0.054
CTGTGGGA	0.105 ± 0.057
CAGTGTGC	0.106 ± 0.0063
ACAACCCT	0.0805 ± 0.0049
GCGCGCCA	0.133 ± 0.087
ATCGCGTA	0.13 ± 0.024
CAGAAACC	-0.106 ± 0.08
TAACACTA	0.373 ± 0.042
AAGTGACT	0.0603 ± 0.012
AATGACAC	0.3799 ± 0.0026
AAGGGTGG	0.146 ± 0.028
CCAAGTAA	-0.21 ± 0.095
GCTTTACA	0.0266 ± 0.031
CTACGCGA	0.0131 ± 0.01
AGCAAGAT	-0.0318 ± 0.027
GATCTCAC	0.371 ± 0.02
ATACCTGG	0.0363 ± 0.063
GTTCCTCA	-0.0698 ± 0.064

Sequence	PBM E-score of 8-mer
GGCTAACA	0.235 ± 0.024
AAGGTGCA	0.35 ± 0.01
GAGGCTCA	-0.129 ± 0.025
AGACCTTC	-0.26 ± 0.016
AGCGTCAC	0.3328 ± 0.0021
CTACGCAC	0.0937 ± 0.02
CTTAACAA	0.243 ± 0.0056
AGCCTACC	-0.245 ± 0.012
GACTTATA	0.0117 ± 0.031
CGCGCTAA	0.338 ± 0.0063
ACAGGTTA	0.257 ± 0.043
CTGACAAC	0.259 ± 0.018
ACTCTTCG	0.113 ± 0.071
ACACACAT	0.328 ± 0.0053
ACGCCCAT	0.0516 ± 0.054
ACACTTGC	0.4 ± 0.0054
ATTACGCG	0.19 ± 0.028
CACCTTAC	0.413 ± 0.017
CACCTAAC	0.387 ± 0.018
GGTCGCAA	0.208 ± 0.029
CACAACTC	0.25 ± 0.0039
AAGTTTCT	0.0712 ± 0.037
ACACGTCG	0.372 ± 0.0071
CTGACATC	-0.107 ± 0.031
AGGCGCAT	-0.182 ± 0.024

Sequence	PBM E-score of 8-mer
AAGTGTTA	0.451 ± 0.00073
GTCGACAA	0.275 ± 0.0098
CTTCGCCC	-0.0235 ± 0.028
ACGTGCCG	0.199 ± 0.058
AGTTCGCC	0.0613 ± 0.039
AACCTAAG	-0.133 ± 0.0067
AAACCATC	-0.0776 ± 0.02
CCAAGAGG	0.12 ± 0.0026
CGCTAACG	0.373 ± 0.0088
AAACTACA	0.014 ± 0.14
GACCACTC	0.0231 ± 0.029
CAGCCGGA	0.05 ± 0.018
GCCTTCGC	0.296 ± 0.0037
AACACGTA	0.317 ± 0.018
AACCCCTG	-0.108 ± 0.043
GCCCCATA	-0.112 ± 0.064
GATCACAC	0.479 ± 0.01
CGTCGCAC	0.327 ± 0.0036
CACTCACA	0.377 ± 0.017
AACACCGG	0.118 ± 0.015
GTGTGGGA	0.387 ± 0.038
ACCAACGA	0.102 ± 0.0046
GGTGAAAA	0.126 ± 0.095
ACCTGTGC	0.151 ± 0.018
AACACCTC	0.481 ± 0.0063

Sequence	PBM E-score of 8-mer
AGAAGGTC	-0.2756 ± 0.0017
GGTGTCAC	0.475 ± 0.0052
CTTCGCGC	0.407 ± 0.032
AGTGCGTA	0.0849 ± 0.013
TGAAACCA	-0.0205 ± 0.016
AACTGTGA	0.376 ± 0.011
ATGCAGAG	-0.18 ± 0.023
TGCGAACA	0.419 ± 0.015
ACCGTTCA	0.027 ± 0.023
CTGGTGTC	0.312 ± 0.033
ATGTGCTA	0.328 ± 0.024
AGTTGGCC	-0.112 ± 0.0038
GTGTGCGA	0.361 ± 0.0042
AAGTGGGA	0.238 ± 0.037
CATGACAC	0.3587 ± 0.0021
AATCGCGC	0.332 ± 0.01
CCTACTAA	-0.0157 ± 0.06
AAACAGCT	0.0803 ± 0.013
TAGCGCGA	0.3785 ± 0.0014
ATCAACAT	-0.111 ± 0.028
ATCTCCAC	0.0376 ± 0.0077
AGTGTAAA	0.338 ± 0.049
